Active and inactive are the calls of the source. Unless noted, how the calls were made is not given here.
Columns and labels:
[1] = anti-His antibody binders, primary screen, artefact control for SMM control protein annotation, biochemical, small-molecule microarray, 635 nm fluorescence (AID 1128); conditions: anti-His Alexa647 antibody binding, higher = more signal;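 further: score merges feature fluorescence with signal-to-noise for each printed compound spot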
[2] = system: Human papillomavirus type 1a E7 protein (residues 1-88); assay: HPV1a E7 small-molecule binders, primary screen, biochemical, small-molecule microarray, residues 1-88, 635 nm (AID 1129); conditions: small-molecule microarray binding, fluorescence 635 nm; higher = more signal
[3] = target: Focal adhesion kinase 1 (Homo sapiens) (UniProt Q05397); assay: small-molecule microarray binders of FAK, primary screen, biochemical, 635/667 nm fluorescence, BSA, DTT (AID 1130); conditions: PTK2 binding, 635 nm fluorescence, higher = more signal;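 further: composite of spot emission at 667 nm and signal to noise over triplicate slides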
[4] = system: Fibrinogen (Alexa647-labelled); assay: fibrinogen binders on compound microarrays, profiling panel, artefact control for SMM control-protein annotation, biochemical, small-molecule microarray, 635/667 nm fluorescence (AID 1131); conditions: fibrinogen-A647 binding fluorescence, higher = more signal;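 further: z-score merges 667 nm fluorescence with per-spot signal-to-noise over triplicate slides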
[5] = target: Follistatin (Homo sapiens) (UniProt P19883); assay: follistatin binders on small-molecule microarrays, primary screen, biochemical, small-molecule microarray, 635/667 nm fluorescence (AID 1132); conditions: FST binding, 635 nm fluorescence, higher = more signal
[6] = target: Fibroblast growth factor 2 (Homo sapiens) (UniProt P09038); assay: FGF2 binders on small-molecule microarrays, primary screen, biochemical, small-molecule microarray, 635/667 nm fluorescence (AID 1133); conditions: small-molecule microarray binding, FGF2, fluorescence 635/667; higher = more signal
[7] = mitochondrial membrane potential change in A549 cells, profiling panel, cell-based, JC-1 fluorescence, basal, 24 h, 100 nL (AID 1138); conditions: higher = more signal;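 further: A549 lung adenocarcinoma cells under basal conditions with no added stimulus; test concentration not given here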
Lefty1 = Lefty1 binders on small-molecule microarrays, primary screen, biochemical, small-molecule microarray, 635/667 nm fluorescence (AID 1139); conditions: small-molecule microarray binding, fluorescence 635/667; higher = more signal
[8] = system: wheat germ agglutinin (Triticum aestivum), Alexa647-labelled; assay: wheat germ agglutinin binders on compound microarrays, profiling panel, artefact control for SMM control-protein annotation, biochemical, small-molecule microarray, 635/667 nm fluorescence (AID 1140); conditions: WGA-A647 binding, 635 nm fluorescence, higher = more signal;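 further: score merges 667 nm feature emission with signal to noise over triplicate slides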
[9] = target: Luciferin 4-monooxygenase (Photinus pyralis) (UniProt P08659); assay: firefly luciferase enzyme inhibitors, primary screen, biochemical, luminescence, purified enzyme, 2006 set (AID 1141); conditions: SteadyGlo luminescence, 30 min, higher = more signal, called active from +8 up or from −8 down;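 further: cell-free assay with purified firefly luciferase at 100 ng per well in PBS; test concentration not given here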
[10] = system: Wnt5a (protein binding on small-molecule microarray); assay: Wnt5a binders on small-molecule microarray, primary screen, biophysical, 635/667 nm fluorescence (AID 1142); conditions: 635 nm fluorescence, higher = more signal;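 further: fluorescence read at 667 nm with signal to noise per printed feature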
[11] = cell viability in Huh7 cells, primary screen, cytotoxicity control for HCV replication inhibitor project, CellTiter-Glo luminescence, basal, 48 h (AID 1143); conditions: Huh7 HCV replicon, higher = more signal, called active from +8 up or from −8 down;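 further: Huh7 hepatoma cells carrying a hepatitis C replication reporter with no stimulus; test concentration not given here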
[12] = P. aeruginosa biofilm formation inhibitors, primary screen, PAO1 strain, BacTiter-Glo luminescence, LB-PBS (AID 1144); conditions: 12 h, higher = more signal
[13] = CREB reporter modulators without forskolin, primary screen, cell-based, PC12, CRE-LacZ reporter, unstimulated (AID 1145); conditions: no forskolin, luminescence, 4.5 h, higher = more signal, called active from +8 up or from −8 down
[14] = CREB reporter modulators under forskolin, primary screen, cell-based, PC12, CRE-LacZ reporter, forskolin-stimulated (AID 1146); conditions: luminescence, 4.5 h, higher = more signal, called active from +8 up or from −8 down;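 further: PC12 cells with 6xCRE LacZ reporter stimulated by forskolin 10 µM; beta-galactosidase reporter signal reflecting CREB driven transcription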
[15] = target: Streptavidin (Streptomyces avidinii) (UniProt P22629); assay: streptavidin binders on small-molecule microarray, primary screen, artefact control for SMM compound annotation, biophysical, 635/667 nm fluorescence (AID 1147); conditions: streptavidin binding, higher = more signal;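 further: signal reflects streptavidin binding to arrayed compounds as a control protein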
[16] = small-molecule binders of probe aInhba, primary screen, biochemical, small-molecule microarray, 635/667 nm fluorescence (AID 1148); conditions: higher = more signal;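 further: score merges 667nm spot fluorescence with signal-to-noise for antibody binding to printed compounds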
Torsin-1A (Homo sapiens) [17] = target: Torsin-1A (Homo sapiens) (UniProt O14656); assay: torsin A binders from cell lysate, primary screen, small-molecule microarray, wild-type, 635/667 nm (AID 1149); conditions: COS7 hTOR1A-WT lysate, 635 nm fluorescence, higher = more signal
Torsin-1A (Homo sapiens) [18] = target: Torsin-1A (Homo sapiens) (UniProt O14656); assay: small-molecule binders of mutant TOR1A in lysate, primary screen, cell lysate, small-molecule microarray, COS7 lysate, 635/667 nm fluorescence (AID 1150); conditions: COS7 hTOR1A mutant lysate, 635 nm fluorescence, higher = more signal;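 further: score pools 667 nm emission and signal to noise measuring lysate protein binding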
[19] = system: Sonic hedgehog protein (Shh); assay: small-molecule binders of Shh protein, primary screen, biochemical, small-molecule microarray, 635/667 nm fluorescence (AID 1151); conditions: small-molecule microarray binding, 635 nm fluorescence; higher = more signal;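 further: Shh protein binding to compounds spotted on small-molecule microarray slides; score combines spot fluorescence intensity with signal-to-noise across triplicate slides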

Chain of Focal adhesion kinase 1 (Homo sapiens) (Q05397 whole entry, looked up): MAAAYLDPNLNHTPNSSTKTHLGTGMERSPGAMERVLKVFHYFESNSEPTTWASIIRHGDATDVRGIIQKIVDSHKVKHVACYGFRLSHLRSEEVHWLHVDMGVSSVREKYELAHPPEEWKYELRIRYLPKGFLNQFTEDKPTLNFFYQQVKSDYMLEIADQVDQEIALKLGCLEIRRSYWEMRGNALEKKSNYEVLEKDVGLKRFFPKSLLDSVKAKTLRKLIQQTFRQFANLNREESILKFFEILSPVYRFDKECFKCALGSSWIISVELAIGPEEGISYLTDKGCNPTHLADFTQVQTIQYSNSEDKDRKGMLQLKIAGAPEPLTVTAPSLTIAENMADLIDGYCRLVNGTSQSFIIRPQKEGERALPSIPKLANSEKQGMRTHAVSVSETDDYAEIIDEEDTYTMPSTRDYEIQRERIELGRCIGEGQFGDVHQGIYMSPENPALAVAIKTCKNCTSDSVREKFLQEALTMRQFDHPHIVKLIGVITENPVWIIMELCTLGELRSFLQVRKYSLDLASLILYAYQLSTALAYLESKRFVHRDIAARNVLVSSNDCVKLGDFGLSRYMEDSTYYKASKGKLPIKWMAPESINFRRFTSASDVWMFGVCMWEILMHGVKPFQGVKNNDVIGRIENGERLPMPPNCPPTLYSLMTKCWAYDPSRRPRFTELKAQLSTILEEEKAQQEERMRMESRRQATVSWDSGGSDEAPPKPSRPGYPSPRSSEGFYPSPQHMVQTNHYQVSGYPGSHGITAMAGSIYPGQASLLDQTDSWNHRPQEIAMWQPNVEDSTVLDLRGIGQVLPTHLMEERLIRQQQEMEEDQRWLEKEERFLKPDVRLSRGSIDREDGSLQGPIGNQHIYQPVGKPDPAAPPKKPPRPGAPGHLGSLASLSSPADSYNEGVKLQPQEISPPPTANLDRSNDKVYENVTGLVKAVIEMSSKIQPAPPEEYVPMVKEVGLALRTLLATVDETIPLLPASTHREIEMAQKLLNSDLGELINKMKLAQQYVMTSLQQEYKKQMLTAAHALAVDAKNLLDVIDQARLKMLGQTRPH
Chain of Torsin-1A (Homo sapiens) (O14656 whole entry, looked up): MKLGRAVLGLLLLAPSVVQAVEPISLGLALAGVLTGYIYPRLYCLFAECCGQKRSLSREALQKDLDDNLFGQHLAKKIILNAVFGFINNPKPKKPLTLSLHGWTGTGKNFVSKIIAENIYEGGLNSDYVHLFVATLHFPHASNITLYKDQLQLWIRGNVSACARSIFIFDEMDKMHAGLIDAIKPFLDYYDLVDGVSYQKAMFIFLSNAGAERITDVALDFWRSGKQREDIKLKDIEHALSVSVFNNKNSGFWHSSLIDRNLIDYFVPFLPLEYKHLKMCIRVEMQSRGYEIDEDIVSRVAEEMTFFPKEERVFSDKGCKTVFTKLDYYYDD
Chain of Fibroblast growth factor 2 (Homo sapiens) (P09038 whole entry, looked up): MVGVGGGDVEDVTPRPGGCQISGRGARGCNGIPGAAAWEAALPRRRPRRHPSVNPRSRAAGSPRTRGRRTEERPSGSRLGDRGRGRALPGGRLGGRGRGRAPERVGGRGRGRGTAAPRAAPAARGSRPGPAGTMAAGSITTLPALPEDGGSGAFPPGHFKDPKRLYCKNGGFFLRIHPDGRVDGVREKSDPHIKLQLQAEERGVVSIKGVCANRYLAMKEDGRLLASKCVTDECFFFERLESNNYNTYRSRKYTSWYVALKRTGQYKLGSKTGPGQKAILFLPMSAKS
Chain of Streptavidin (Streptomyces avidinii) (P22629 whole entry, looked up): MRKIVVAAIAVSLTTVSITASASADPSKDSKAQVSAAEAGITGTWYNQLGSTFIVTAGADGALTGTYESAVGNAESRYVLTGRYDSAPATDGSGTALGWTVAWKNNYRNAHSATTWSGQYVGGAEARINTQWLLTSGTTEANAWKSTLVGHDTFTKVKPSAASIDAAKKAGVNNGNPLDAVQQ
Chain of Luciferin 4-monooxygenase (Photinus pyralis) (P08659 whole entry, looked up): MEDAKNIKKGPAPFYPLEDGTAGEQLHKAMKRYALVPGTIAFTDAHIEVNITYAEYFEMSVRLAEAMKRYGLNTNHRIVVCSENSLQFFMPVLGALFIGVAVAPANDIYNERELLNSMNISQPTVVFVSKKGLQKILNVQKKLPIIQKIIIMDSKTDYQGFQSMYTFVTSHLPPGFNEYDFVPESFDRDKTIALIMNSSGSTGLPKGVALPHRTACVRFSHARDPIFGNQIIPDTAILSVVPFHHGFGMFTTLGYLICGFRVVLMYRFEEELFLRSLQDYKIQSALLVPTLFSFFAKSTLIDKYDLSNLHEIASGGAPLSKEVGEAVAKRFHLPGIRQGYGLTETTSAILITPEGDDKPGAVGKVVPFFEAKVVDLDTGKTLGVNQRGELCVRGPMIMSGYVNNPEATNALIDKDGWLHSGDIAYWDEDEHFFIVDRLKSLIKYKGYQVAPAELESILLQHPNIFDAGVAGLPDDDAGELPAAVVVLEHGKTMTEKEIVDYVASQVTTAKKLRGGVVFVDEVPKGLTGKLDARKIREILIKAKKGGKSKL
Chain of Follistatin (Homo sapiens) (P19883 whole entry, looked up): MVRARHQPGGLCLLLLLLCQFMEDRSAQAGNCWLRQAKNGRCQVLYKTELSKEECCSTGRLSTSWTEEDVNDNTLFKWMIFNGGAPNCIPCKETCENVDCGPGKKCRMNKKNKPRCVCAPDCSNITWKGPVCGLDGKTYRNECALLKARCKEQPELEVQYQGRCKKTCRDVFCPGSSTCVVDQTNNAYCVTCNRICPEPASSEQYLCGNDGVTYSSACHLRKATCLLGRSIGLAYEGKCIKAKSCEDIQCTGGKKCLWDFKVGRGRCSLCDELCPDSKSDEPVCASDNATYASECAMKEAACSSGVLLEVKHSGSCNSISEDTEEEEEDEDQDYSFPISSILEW

Row | SMILES | composite z-score [1] | composite z-score [2] | composite z-score [3] | composite z-score [4] | composite z-score [5] | composite z-score [6] | z-score [7] | composite z-score (Lefty1) | composite z-score [8] | z-score [9] | composite z-score [10] | z-score [11] | z-score [12] | z-score [13] | z-score [14] | composite z-score [15] | composite z-score [16] | composite z-score (Torsin-1A (Homo sapiens) [17]) | composite z-score (Torsin-1A (Homo sapiens) [18]) | composite z-score [19]
1 | O=C1[C@H]2[C@H]3[C@H](O)[C@H](O)CC(=NOCc4ccccc4)[C@H]3CC[C@H]2C(=O)N1C[C@@H]1CCCO1 | 0.216 | 0.586 | -0.0074 | 0.953 | 0.393 | 1.12 | -0.877 | 0.249 | 0.352 | 0.949 (inactive) | 0.171 | -0.34 (inactive) | 0.282 (inactive) | -0.298 (inactive) | -0.471 (inactive) | 0.295 | -0.0963 | 0.95 | 0.119 | 0.135
2 | C#C[C@@H](CC)O[Si](C#Cc1ccc(Oc2ccccc2)cc1)(C(C)C)C(C)C | 0.491 | 0.649 | -0.0378 | 0.15 | 0.395 | 0.307 | -1.81 | 0.63 | 0.299 | 0.0007 (inactive) | 0.142 | -0.533 (inactive) | 0.159 (inactive) | -0.738 (inactive) | 0.0319 (inactive) | -0.149 | -0.0736 | 0.293 | 0.321 | 0.486
3 | C=CC[C@]1(C(=O)NCc2ccccc2)N=C(c2ccc(OCCCO)cc2)O[C@H]1c1ccccc1 | -0.158 | 1.22 | 0.115 | 0.632 | 0.431 | -0.35 | 0.453 | -0.0085 | 0.366 | 0.185 (inactive) | -0.2 | -4.19 (inactive) | -0.71 (inactive) | 0.848 (inactive) | 1.34 (inactive) | -0.134 | -0.003 | 1.04 | 1.39 | -0.872
4 | COCCOC(=O)N1C(=O)[C@@]2(c3cc(C#Cc4ccc(OC)cc4)ccc31)[C@H](c1ccc(O)cc1)N1[C@H](c3ccccc3)[C@H](c3ccccc3)OC(=O)[C@H]1[C@@H]2C(N)=O | 0.308 | 1.17 | 0.126 | 0.972 | 1.3 | 0.852 | -1.47 | 0.728 | 0.779 | 0.556 (inactive) | 0.586 | -2.75 (inactive) | -0.97 (inactive) | -0.752 (inactive) | -0.94 (inactive) | 0.417 | -0.0947 | 0.187 | 0.825 | 1.44
5 | CN(C)c1ccc(C(O)C2C=CC3C(=O)N(c4ccccc4)C(=O)C3N2Nc2ccccc2F)cc1 (stereo not given) | 1.68 | 1.24 | 0.0651 | 0.793 | 0.404 | -0.872 | -1.06 | 0.0136 | 0.792 | -0.484 (inactive) | 0.0698 | -1.3 (inactive) | 0.136 (inactive) | 2.56 (inactive) | 1.03 (inactive) | 0.557 | -0.125 | 0.221 | 0.15 | -0.378
